Assay results as given in the supplement of paper PMC10498489.
Among all 2,300 compounds or so, about 330 (14%) showed activity.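 How the source made its calls: active = median modified Z-score above 1.96; inactive = 1.96 or below.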 These entries were drawn from the full list.

system: HepG2 Srxn1-GFP reporter cells (+30 nM CDDO-Me); test: Srxn1-GFP intensity median modified Z-score relative to plate median; higher = stronger NRF2 / oxidative stress reporter activation, active = hit call of the paper; details: 10 µM; exposure time: 24h
Summary of the method: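 Per-cell cytoplasmic GFP was measured on confocal images of formaldehyde-fixed, Hoechst-stained HepG2 Srxn1-GFP BAC reporter cells, excluding images with fewer than 100 cells. Before this, the cells (20,000 per well, 96-well plates) were co-exposed for 24 h to compound at 10 μM and an NRF2 activator at 30 nM with ≤0.1% DMSO, in three replicate plates. Each value is the median over replicates of the per-plate modified Z-score of GFP intensity. That score was scaled with 1.4826 × median absolute deviation.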

Row | Compound | Srxn1-GFP intensity median modified Z-score
1 | NC(=O)CN1CCCCCCC1=O | 0.32 (inactive)
2 | O=C(Nc1ccccc1Cl)C1=NN(C2CCS(=O)(=O)C2)C(=O)CC1 (configuration not stated) | 1.26 (inactive)
3 | O=S1(=O)CCC(N(C2CC2)S(=O)(=O)c2ccc(F)c(Cl)c2)C1 (configuration not stated) | 1.31 (inactive)
4 | O=C(O)c1cc(O)c2c(O)c3c(OC4OC(CO)C(O)C(O)C4O)cccc3c(-c3c4cc(C(=O)O)cc(O)c4c(O)c4c(OC5OC(CO)C(O)C(O)C5O)cccc34)c2c1 (configuration not stated) [euspeclibcmpd1934] | -0.281 (inactive)
5 | CCOC(=O)O[C@]1(C(=O)COC(=O)CC)CCC2C3CC=C4CC(=O)C=C[C@]4(C)C3[C@@H](O)C[C@@]21C (some centres not stated) [euspeclibcmpd1145] | -0.25 (inactive)
6 | CCOC(=O)C(CCc1ccccc1)NC1CCc2ccccc2N(CC(=O)O)C1=O (stereo not drawn) [euspeclibcmpd912] | 3.02 (active)
7 | O=C(N[C@@H](CO)[C@H](O)c1ccc([N+](=O)[O-])cc1)C(Cl)Cl [euspeclibcmpd53] | -0.347 (inactive)
8 | N[C@@H](CC(=O)N1CCn2c(nnc2C(F)(F)F)C1)Cc1cc(F)c(F)cc1F [euspeclibcmpd2166] | 12.2 (active)
9 | CN1CCC(=C2c3ccccc3CCc3sccc32)CC1 [euspeclibcmpd488] | 0.0303 (inactive)
10 | Oc1cc2c(cc1O)C1c3ccc(O)c(O)c3OCC1(O)C2 (stereo not drawn) [euspeclibcmpd1605] | -0.437 (inactive)
11 | Nc1ccc(S(=O)(=O)N=c2cccc[nH]2)cc1 [euspeclibcmpd279] | -0.029 (inactive)
12 | NC(CSCSCC(N)C(=O)O)C(=O)O (configuration not stated) [euspeclibcmpd1615] | -0.0888 (inactive)
13 | C[C@@H]1CC[C@@]2(OC1)O[C@H]1CC3C4CC[C@H]5C[C@@H](O)CC[C@]5(C)C4CC[C@]3(C)[C@H]1[C@@H]2C (stereo partly drawn) [euspeclibcmpd2432] | -0.319 (inactive)
14 | CN1CCc2c(c3ccccc3n2Cc2ccccc2)C1 [euspeclibcmpd1060] | -0.511 (inactive)
15 | O=C(O)c1ccccc1OP(=O)(O)O [euspeclibcmpd1073] | -0.579 (inactive)
16 | N=C(N)NC(=O)c1nc(Cl)c(=N)[nH]c1N [euspeclibcmpd18] | 1.07 (inactive)
17 | CN(C)CCCN1c2ccccc2Sc2ccccc21 [euspeclibcmpd252] | 0.744 (inactive)
18 | c1ccc2c(CC3=NCCN3)cccc2c1 [euspeclibcmpd204] | -0.697 (inactive)
19 | CC(=O)NC(CC(C)C)C(=O)O (configuration not stated) [euspeclibcmpd1070] | -0.124 (inactive)
20 | CC=C(C1=CC(=O)C=CC1=O)c1ccccc1 [euspeclibcmpd1643] | 1.51 (inactive)
21 | CCCCOc1ccc(CC(O)=NO)cc1 [euspeclibcmpd1071] | 1.55 (inactive)
22 | CC(C)(S)C(N)C(=O)O (configuration not stated) [euspeclibcmpd968] | 0.0726 (inactive)
23 | Oc1c(I)cc(Cl)c2cccnc12 [euspeclibcmpd705] | 2.87 (active)
24 | C=C1c2cccc(O)c2C(=O)C2C(=O)[C@]3(O)C(=O)C(C(N)=O)C(=O)C(N(C)C)[C@@H]3[C@@H](O)[C@H]12 (some centres not stated) [euspeclibcmpd374] | 0.0721 (inactive)

Row | Compound | Srxn1-GFP intensity median modified Z-score
25 | O=C(O)[C@]1(O)C[C@@H](O)[C@@H](O)[C@H](O)C1 [euspeclibcmpd1500] | -0.119 (inactive)
26 | O=C(C=Cc1ccc(O)c(O)c1)OC(Cc1ccc(O)c(O)c1)C(=O)O (configuration not stated) [euspeclibcmpd2083] | -0.529 (inactive)
27 | Cc1ccc2c(Br)cc(Br)c(OC(=O)c3ccccc3)c2n1 [euspeclibcmpd2181] | 2.44 (active)
28 | C=C[C@@](C)(O)CCC1C(=C)C[C@H](O)C2C(C)(C)CCCC12C (some centres not stated) [euspeclibcmpd2065] | 0.497 (inactive)
29 | COC=C1CS[C@@H]2C(=NC(=O)C(NOC)c3csc(=N)[nH]3)C(=O)N2C1C(=O)OC(C)OC(=O)OC(C)C (some centres not stated) [euspeclibcmpd832] | -0.299 (inactive)
30 | COC(=O)c1cc(OC)c(=O)c2c(OC)c(OC)ccc2c1 [euspeclibcmpd2293] | -0.421 (inactive)
31 | CC=C(C1=CC(=O)C(OC)=CC1=O)c1ccc(O)cc1 [euspeclibcmpd1636] | 0.385 (inactive)
32 | O=C(C(O)CO)C(O)CO (stereo not drawn) [euspeclibcmpd2280] | -0.0858 (inactive)
33 | Cc1cc(C(C)(C)C)c(O)c(C(C)(C)C)c1 [euspeclibcmpd1001] | 14.5 (active)
34 | CCN(CC)CCOc1ccc2c(c1)C(=O)c1cc(OCCN(CC)CC)ccc1-2 [euspeclibcmpd940] | 5.93 (active)
35 | CCCC(=O)N=c1[nH]cnc2c1ncn2C1O[C@@H]2COP(=O)(O)O[C@H]2[C@H]1OC(=O)CCC (some centres not stated) [euspeclibcmpd1111] | 0.97 (inactive)
36 | N=c1[nH]c(F)nc2c1ncn2[C@@H]1O[C@H](COP(=O)(O)O)[C@@H](O)[C@@H]1O [euspeclibcmpd850] | 0.307 (inactive)
37 | CC[C@]1(O)CC2CN(CCc3c([nH]c4ccccc34)[C@@](C(=O)OC)(c3cc4c(cc3OC)N(C)[C@H]3[C@@](O)(C(=O)OC)[C@H](OC(C)=O)[C@]5(CC)C=CCN6CC[C@]43[C@@H]65)C2)C1 (stereo partly drawn) [euspeclibcmpd320] | 25.8 (active)
38 | Cc1cc2nc3ccc(N(C)C)cc3[s+]c2cc1N [euspeclibcmpd1030] | 9 (active)
39 | CC(=O)CC(c1ccccc1)c1c(O)c2ccccc2oc1=O (configuration not stated) [euspeclibcmpd321] | 5.96 (active)
40 | CCCCNC(=O)c1ccc(NC(C)=O)cc1 | 0.99 (inactive)
41 | CC1=C(SC2CNC(C(=O)N(C)C)C2)C(C(=O)O)N2C(=O)[C@H]([C@@H](C)O)[C@@H]12 (some centres not stated) [euspeclibcmpd460] | -0.758 (inactive)
42 | NC(=O)NC(CC(=O)O)C(=O)O (configuration not stated) | 1.02 (inactive)
43 | Cc1c(NC(=O)CCc2cccnc2)c(=O)n(-c2ccccc2)n1C | 1.03 (inactive)
44 | CC(=O)O[C@@H]1CC2C(C)(C)C(=O)CC[C@]2(C)C2CC[C@@]3(C)[C@H](c4ccoc4)OC(=O)C4OC43[C@@]21C (some centres not stated) [euspeclibcmpd1587] | 32.1 (active)
45 | CCCCCCCCCCCCCCCCOP(=O)(O)OCC[N+](C)(C)C [euspeclibcmpd1120] | 1.47 (inactive)
46 | CN[C@H](CC(C)C)C(=O)NC1C(=O)N[C@@H](CC(N)=O)C(=O)N[C@H]2C(=O)Nc3c(O)[nH]c(c(O)[nH]c(=C(O)O)c4cc(O)cc(O)c4c4cc3ccc4O)[C@H](O)c3ccc(c(Cl)c3)Oc3cc2cc(c3O[C@@H]2OC(CO)[C@@H](O)[C@H](O)[C@H]2O[C@H]2C[C@](C)(N)[C@H](O)[C@H](C)O2)Oc2ccc(cc2Cl)[C@H]1O (some centres not stated) [euspeclibcmpd319] | 0.197 (inactive)
47 | COc1cc(C(=O)OCCCN2CCCN(CCCOC(=O)c3cc(OC)c(OC)c(OC)c3)CC2)cc(OC)c1OC [euspeclibcmpd1946] | 6.07 (active)
48 | CC/C(=C(\c1ccccc1)c1ccc(OCCN(C)C)cc1)c1ccccc1 [euspeclibcmpd285] | 43.4 (active)

Row | Compound | Srxn1-GFP intensity median modified Z-score
49 | COC1(C)CCC2OC2(C)CCC2C1CC2(C)C (configuration not stated) [euspeclibcmpd2008] | -0.165 (inactive)
50 | NC[C@@H]1O[C@H](O[C@@H]2[C@@H](CO)OC(O[C@@H]3[C@@H](O)[C@H](N)C[C@H](N)[C@H]3OC3O[C@H](CN)[C@@H](O)[C@H](O)[C@H]3N)[C@@H]2O)[C@H](N)[C@@H](O)[C@@H]1O (some centres not stated) [euspeclibcmpd206] | 0.688 (inactive)
51 | O=C(c1ccccc1)c1ccc(Cl)cc1O | 1.14 (inactive)
52 | CC(C)CC(NC(=O)C(C)N)C(=O)O (configuration not stated) [euspeclibcmpd2380] | -0.0851 (inactive)
53 | C[N+]1(C)C2CC[C@H]1C[C@@H](OC(=O)C(O)c1ccccc1)C2 (some centres not stated) [euspeclibcmpd149] | 0.332 (inactive)
54 | C[C@]12CCC(OC(=O)c3ccccc3)CC1CCc1ccccc12 (some centres not stated) [euspeclibcmpd2434] | 0.0569 (inactive)
55 | CC1(C)CC[C@]2(C(=O)O)CC[C@]3(C)C(=CCC4[C@@]5(C)CC[C@H](O)[C@@](C)(CO)C5CC[C@]43C)C2C1 (some centres not stated) [euspeclibcmpd1554] | -0.176 (inactive)
56 | COC(=O)CCC(C)[C@H]1CCC2C3C(C[C@H](O)[C@@]21C)[C@@]1(C)CC[C@@H](O)C[C@H]1C[C@H]3O (some centres not stated) [euspeclibcmpd1539] | -0.423 (inactive)
57 | CC(C)c1c(C(=O)Nc2ccccc2)c(-c2ccccc2)c(-c2ccc(F)cc2)n1CC[C@@H](O)C[C@@H](O)CC(=O)O [euspeclibcmpd2076] | 0.0135 (inactive)
58 | COc1ccc([C@@H]2CC(=O)c3c(O)cc(O[C@@H]4O[C@H](CO[C@H]5O[C@@H](C)[C@H](O)[C@@H](O)[C@H]5O)[C@@H](O)[C@H](O)[C@H]4O)cc3O2)cc1O [euspeclibcmpd1499] | -0.332 (inactive)
59 | O=C(O)CS [euspeclibcmpd2222] | -0.181 (inactive)
60 | N=c1[nH]cnc2c1ncn2[C@@H]1O[C@H](COP(=O)(O)OP(=O)(O)OC[C@H]2O[C@@H]([n+]3cccc(C(N)=O)c3)[C@H](O)[C@@H]2O)[C@@H](O)[C@H]1O [euspeclibcmpd202] | -0.305 (inactive)
61 | CN(C)C1C(=O)C(C(=O)NCN2CCCC2)C(=O)C2(O)C(=O)C3C(=O)c4c(O)cccc4C(C)(O)C3CC12 (configuration not stated) [euspeclibcmpd1955] | -0.368 (inactive)
62 | Cc1nnc(SC=C2CSC3C(NC(=O)Cn4cnnn4)C(=O)N3C2C(=O)O)s1 (configuration not stated) [euspeclibcmpd2337] | 0.336 (inactive)
63 | CC(C)CC(N)C(=O)NC(C)C(=O)O (configuration not stated) [euspeclibcmpd1745] | 0.124 (inactive)
64 | CCCC(NC(C)C(=O)N1C(C(=O)O)C[C@@H]2CCCC[C@@H]21)C(=O)OCC (stereo partly drawn) [euspeclibcmpd721] | -0.404 (inactive)
65 | O=c1oc2cc(O)ccc2s1 [euspeclibcmpd1146] | 5.96 (active)
66 | O=C(Nc1ccccc1)OCC(CN1CCCCC1)OC(=O)Nc1ccccc1 (configuration not stated) [euspeclibcmpd499] | -0.575 (inactive)
67 | O=c1[nH]cnc2[nH]ncc12 [euspeclibcmpd15] | 0.378 (inactive)
68 | Oc1c(I)cc(Cl)c2cccnc12 | 1.31 (inactive)
69 | CCCOc1ccccc1-c1nc(=O)c2[nH]nnc2[nH]1 [euspeclibcmpd2036] | -0.165 (inactive)
70 | CC(=O)OCC(=O)[C@@]1(O)CCC2C3CC=C4CC(=O)C=C[C@]4(C)[C@@]3(F)[C@@H](O)C[C@@]21C (some centres not stated) [euspeclibcmpd2402] | -0.201 (inactive)
71 | CC(C)c1ccc2oc3[nH]c(=N)c(C(=O)O)cc3c(=O)c2c1 [euspeclibcmpd492] | 1.12 (inactive)
72 | C[N+](C)(C)CCCCCC[N+](C)(C)C [euspeclibcmpd1134] | -0.198 (inactive)
